Measured values as given in PubChem BioAssay (NCI).
Several values for one entry are separate records, joined by “and”; a condition that tells them apart may be missing. Equal values may be shown once. This is part of a sample that, as a whole, favours compounds with a hit. Of some 79,000 tested, about 15% had one in any assay. Some structures have more than one record in an assay (separate samples or runs), and their calls can disagree. Activity calls are given as the source filed them. No stated cut-off is given here; in the data, active means growth inhibition above about 70%; inactive means the rest. Where a SMILES comes first, the peptide text is derived from it.

assay: NCI Yeast Anticancer Drug Screen. Data for the mlh1 rad18 strain (AID 175); conditions: S. cerevisiae mlh1 rad18 strain growth inhibition; at 50.0 µM; stronger effect = higher value
How it was run: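 Yeast w/ defined DNA-repair lesions; compound exposure; growth vs vehicle controls → % inhibition.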

Row | SMILES | growth inhibition
1 | Cc1cccc(Cc2ccccc2Cl)c1O | 46.2% (inactive)
2 | OC1CN(Cc2ccccc2)C[C@@H]1O (stereo partly drawn) | 36.8% (inactive)
3 | BrC(c1cccc2ccccc12)c1cccc2ccccc12 | 95% (active)
4 | COc1nc(NC2OC(CO)C(O)C(O)C2O)c(Cl)c(=O)n1C (stereo not drawn) | 88.9% (active)
5 | O=S(=O)(CC(Cl)c1ccccc1)c1nc2ccccc2s1 (stereo not drawn) | 47% (inactive)
6 | CCCCCCCCCCCCOS(=O)(=O)O | -2.05% (inactive) and 98.2% (active) and 55.9% (inactive)
7 | O=C(NNc1ccnc2cc(Cl)ccc12)/C(=C/c1ccc2c(c1)OCO2)NC(=O)c1ccccc1 | 93.1% (active)
8 | O=C(CCN1CCN2c3ccccc3CCC2C1)c1ccc(F)cc1 (stereo not drawn) | 98.5% (active) and 45% (inactive)
9 | CC1C[C@]2(C)C(=O)Nc3ccccc3[C@@H]2Nc2ccccc21 (stereo partly drawn) | 89.2% (active)
10 | Nc1nc(=S)c2ncn(C3OC(CO)C(O)C3O)c2[nH]1 (stereo not drawn) | -11.9% (inactive) and 97.5% (active)
11 | O=C(O)c1c2ccccc2nc2[nH]c(=O)[nH]c(=O)c12 | -1.9% (inactive) and 15.7% (inactive)
12 | N#Cc1c(/N=C/c2ccccc2Cl)sc2c1CCC2 | 13.2% (inactive)
13 | CCC1=C(C)/C(=C/c2[nH]c(C)c(CC)c2C)N=C1C | 60.5% (inactive) and 21.7% (inactive)
14 | O=C(O)c1ccccc1C(=O)O | -5.8% (inactive) and 7% (inactive)
15 | Cc1cc(C)nc(NS(=O)(=O)c2ccc(Nc3c4ccccc4nc4c(C(=O)NCCCN(CCO)CCO)cccc34)cc2)n1 | 60.2% (inactive)
16 | CCCCCCCCCCCCCCCCCCOCC(COP(=O)([O-])OCC[N+](C)(C)C)OC (stereo not drawn) | -1.25% (inactive) and -47% (inactive)
17 | S=c1nc[nH]c2[nH]ccc12 | 2.8% (inactive)
18 | C=C[C@]1(C)C=C2C(O)CC3C(C)(C)CCC[C@]3(CO)C2CC1 (stereo partly drawn) | 99.2% (active)
19 | c1ccc(-c2cnc(-c3ccc(-c4ncc(-c5ccccc5)o4)cc3)o2)cc1 | -20.6% (inactive)

Row | SMILES | growth inhibition
20 | Nc1ccc2c(ccc3ccc4ccccc4c32)c1 | 95.6% (active)
21 | O/N=C(\CC(O)(C(F)(F)F)C(F)(F)F)c1cccc(Cl)c1 | 89.3% (active)
22 | CC(=O)OC1CCC2(C)C(CCC3C4CCC(OC(C)=O)C4(C)CCC32)O1 (stereo not drawn) | 24.4% (inactive)
23 | Cc1[nH]c2ccccc2c1C1Cc2ccccc2N1 (stereo not drawn) | 69.7% (inactive) and 96.2% (active)
24 | COc1ccc(C2c3cc4c(cc3OC(NNC(N)=O)C2C)OCO4)cc1 (stereo not drawn) | 85.8% (active)
25 | Oc1ccc(C(O)(c2ccccc2)c2ccccc2)cc1 | 88.5% (active) and 69.3% (inactive)
26 | COc1ccc(CC(=O)c2ccc(O)cc2O)cc1 | 53.1% (inactive)
27 | COC(=O)C#CC(=O)OC | 21.8% (inactive) and 49.8% (inactive)
28 | O=C1OC2=C(c3ccccc3)CCCC2C1=O (stereo not drawn) | 91.7% (active) and 3.8% (inactive)
29 | CC(C)C(NC(=O)C(N)CCC(=O)O)C(=O)O (stereo not drawn) (H-Glu-Val-OH; configuration not given here) | 9.95% (inactive)
30 | CC1(C)CC(=O)C2=C(C1)OC1=C(CC(C)(C)CC1=O)C2c1ccccc1Cl (stereo not drawn) | -15.2% (inactive)
31 | O=C(CC(=O)CC(O)(c1ccccc1)c1ccccc1)CC(=O)c1ccccc1 | 98% (active)
32 | O=Nc1ccc(C=C2C(=O)C=CC2=O)cc1 | 99.5% (active)
33 | C[N+]1(Cc2ccc(Cl)c(Cl)c2)CCCC1C1CCCN(Cc2ccc(Cl)c(Cl)c2)C1 (stereo not drawn) | 29.1% (inactive) and 48.3% (inactive)
34 | C[C@H]1CC[C@H]([C@@H](C)[C@H]2[C@@H](O)C[C@H]3[C@@H]4CC[C@H]5C[C@@H](O)CC[C@]5(C)[C@H]4CC[C@]23C)NC1 | 84.5% (active) and 89.2% (active)
35 | CCOP(=O)(OCC)C(C)(CC)NC(=O)C(C(F)(F)F)C(F)(F)F (stereo not drawn) | 8.65% (inactive) and -16.8% (inactive)
36 | [N-]=[N+]=NC(=O)Nc1cccc(C(F)(F)F)c1 | 98.8% (active)
37 | NC(C/[N+]([O-])=N/O)C(=O)O (stereo not drawn) | 31.9% (inactive) and 35.6% (inactive) and 46.6% (inactive)
38 | NC(=O)N/N=C/c1ccc([N+](=O)[O-])o1 | 47.3% (inactive) and 71.3% (active)
